Structures are written as SMILES. Inconclusive results are not listed. Entries that show only a call come without a potency. Activity calls are given as the source filed them. Calls follow the shape of the dose curve; as a rule, active = well fitted cell-killing curve with a large enough effect in the repeat runs; inconclusive = weak or mixed curves, or effect the other way; inactive = flat fitted curve, though single readings scatter.
Potency is read from the fitted curve at half-maximal effect.

A short description of the experiment: cAMP Responsive Elements (CRE) small molecule antagonists, cell-based qHTS assay: qHTS cell viability counter screen (AID 2060913). Also: nearly all actives have a fitted effect of over 40% in size. Particulars: CRE-bla HEK293T viability, CellTiter-Glo luminescence, 5 h; series mostly up to 92.4 µM. The method, boiled down: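 Steps: cells plated and held 18 hrs at 37 C/5% CO2; compounds and NKH477 (0.25 uM final) added; 3 hrs incubation; reporter substrate read; CellTiter-Glo added to measure cytotoxicity by luminescence.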
(qHTS replaces the single test concentration by a dilution series.)
On to `CC1=C(O)C(=O)OC1C` (centres undefined), for which the Potency result was “inactive”. On the same count and under the same terms, to `Cc1cnc(C(=O)NCCc2ccc(S(=O)(=O)NC(=O)NC3CCCCC3)cc2)cn1` belongs “inactive”; to `CC(S)C(C)S` (centres undefined), “inactive”; to `CC(C)(C)C1CCC(CC2=C(O)c3ccccc3C(=O)C2=O)CC1` (centres undefined), “inactive”. Still for that read-out and setting: to `CCCC(=O)c1cc(O)c(O)cc1O` belongs “inactive”; to `CCCCCCCCCCCC(=O)OC[C@@H](O)[C@H]1OC[C@H](OCCO)[C@H]1OCCO`, “inactive”. Same read-out and setting: then `CC(C)Nc1nc(N)nc(Cl)n1`, with “inactive”. For `Cc1cccc(Nc2cc(Cl)nc(SCC(=O)O)n2)c1C`, the Potency entry was “inactive”. Regarding `O=[N+]([O-])c1ccc(/C=N\O)o1`, the Potency result was “inactive”. As to `CCC(C)NC(N)=O` (centres undefined), the Potency result is “inactive”. Still for that read-out and setting: then `C=CCCCC`, with “inactive”; and `Cc1c(C)c2c(c(C)c1OC(=O)CCC(=O)O)CC[C@@](C)(CCC[C@H](C)CCC[C@H](C)CCCC(C)C)O2`, with “inactive”; and `CCc1cc(S(=O)(=O)O)c2cc(C(C)C)cccc1-2`, with “inactive”. On the same count and under the same terms, then `CCCCCN=C(N)N/N=C/c1c[nH]c2ccc(OC)cc12`, with 29.8 µM (active). In the case of `NC(=O)CCCCC1CCSS1` (centres undefined), the Potency result is “inactive”. Same read-out and setting: to `C[C@H](CCC(=O)O)[C@H]1CC[C@H]2[C@@H]3[C@H](O)C[C@@H]4C[C@H](O)CC[C@]4(C)[C@H]3C[C@H](O)[C@]12C` belongs “inactive”; to `O=[N+]([O-])c1ccccc1CCO`, “inactive”; to `COc1c2occc2cc2ccc(=O)oc12`, “inactive”. For `OCC(O)[C@@H](O)[C@H](O)[C@H](O)CO[C@H]1O[C@H](CO)[C@@H](O)[C@H](O)[C@H]1O` (some centres undefined), the Potency result is “inactive”.

As to `CCCCCCCCCCCCN1CCCC1=O`, the Potency entry was “inactive”. The same measure, in the same setting: to `CO/N=C1\CN(c2nc3c(cc2F)c(=O)c(C(=O)O)cn3C2CC2)CC1CN` (centres undefined) belongs “inactive”; to `O=c1[nH]c2ccc(Cl)cc2o1`, “inactive”. Same read-out and setting: then `NS(=O)(=O)c1ccc(C(=O)O)cc1`, with “inactive”; and `O=c1[nH]cc(F)c(=O)[nH]1`, with “inactive”.

Take `CCCCCC(N)=O`: the Potency result is “inactive”. Turning to `O=[N+]([O-])c1cccc(I)c1`, the Potency result was “inactive”. Take `C=C(C)C1CCC(C)CC1O` (centres undefined): the Potency entry is “inactive”. Still for that read-out and setting: then `C[C@@H]1C[C@H]2[C@@H]3CCC4=CC(=O)C=C[C@]4(C)[C@@]3(Cl)[C@@H](O)C[C@]2(C)[C@@]1(OC(=O)c1ccco1)C(=O)CCl`, with “inactive”; and `C=C[C@@H](C)CCC=C(C)C`, with “inactive”. On the same count and under the same terms, then `CC(=O)OCC(=O)[C@@]1(O)CC[C@H]2[C@@H]3CCC4=CC(=O)C=C[C@]4(C)[C@H]3[C@@H](O)C[C@@]21C`, with “inactive”. Turning to `C[N+]12CCC(CC1)C(OC(=O)C(O)(c1ccccc1)c1ccccc1)C2` (centres undefined), the Potency entry was “inactive”.

Take `O=C(OCCOCCO)c1ccccc1Nc1cccc(C(F)(F)F)c1`: the Potency entry was “inactive”. For `Brc1c2ccccc2c(Br)c2ccccc12`, the viability change, negative = cytotoxic was -0.61% [at 8.39 µM] (inactive). Take `O=C1Cc2ccccc2N1c1c(Cl)cccc1Cl`: the Potency entry is “inactive”. On the same count and under the same terms, then `CCC(C)(C)C1CCC(O)CC1` (centres undefined), with “inactive”. Still for that read-out and setting: to `C[N+](C)(C)CC(O)CCl` (centres undefined) belongs “inactive”. For the compound `Nc1ccc2c(c1)CN1C(=O)c3ccccc3C1=N2`, the viability change, negative = cytotoxic is -16.9% [at 18.9 µM] (inactive). Take `O=C(Nc1cccc([N+](=O)[O-])c1)c1cc2ccccc2cc1O`: the Potency result was “inactive”. For `OCCc1ccccc1`, the Potency result was “inactive”.

These data come from PubChem BioAssay (Tox21).
